# Assay results published in PubChem BioAssay (Tox21).
# Inconclusive results are not listed. A number with no mark means an inactive call. The call rests on the fitted dose curve; in most records, active means well fitted cell-killing curve with a large enough effect in the repeat runs; inconclusive means weak or mixed curves, or effect the other way; inactive means flat fitted curve, though single readings scatter.
# Assay: qHTS RealTime-Glo MT Cell Viability Assay in HepG2 cells - 0 hour (AID 1224889); further: nearly all actives have a fitted effect of over 50% in size
# Conditions: RealTime-Glo luminescence; series mostly up to 76.8 µM; activity change, negative = cytotoxicity: at the top concentration
# How it was run: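 Viability was tracked continuously by NanoLuc luminescence from prosubstrate reduced by living HepG2 cells, at successive time points over 40 h of compound exposure. Cells with reagent were preincubated 5 h at 37 °C before compound addition.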
# On the % scale 0 is the no-effect control and ±100 the full control effect.
row,SMILES,"activity change, negative = cytotoxicity"
1,CCCCCCCC/C=C\CCCCCCCC(=O)OC[C@@H](O)[C@H]1OC[C@H](O)[C@H]1O,-0.0084%
2,COc1ccc(NS(=O)(=O)c2ccc(N)cc2)nn1,1.71% [at 35.3 µM]
3,CCS(=O)(=O)CCn1c([N+](=O)[O-])cnc1C,1.32% [at 35.3 µM]
4,O=C(O)CCNC(=O)c1ccccc1,-1.78% [at 35.3 µM]
5,C=C[Si](C)(C)O[Si](C)(C)C=C,-1.88%
6,Cc1ccccc1C(=O)N1CC/C(=N\OS(=O)(=O)O)c2ccc(Cl)cc21,-28.1% [at 35.3 µM]
7,CCCCCCCC[Si](OCC)(OCC)OCC,-0.672%
8,CNC(=O)C(c1ccccc1)c1ccccc1,-2.68%
9,CCCCCN(CCCOC)C(=O)C(CCC(=O)O)NC(=O)c1ccc(Cl)c(Cl)c1 (stereo unspecified),7.13% [at 35.3 µM]
10,CCNC(=O)/C=C/c1cccc(Br)c1,5.01% [at 35.3 µM]
11,C[C@H](CCC(=O)NCC(=O)O)[C@H]1CC[C@H]2[C@@H]3[C@H](O)C[C@@H]4C[C@H](O)CC[C@]4(C)[C@H]3C[C@H](O)[C@]12C,-15%
12,NC(Cc1c[nH]c2ccccc12)C(=O)O (stereo unspecified),8.11% [at 35.3 µM]
13,O=S(=O)(O)SSS(=O)(=O)O,1.19%
14,NS(=O)(=O)c1ccc(Cl)c(S(N)(=O)=O)c1,14.9% [at 35.3 µM]
15,COC(=O)CCC(=O)O,0.266%
16,CC(C)COC(=O)COc1ccc(Cl)cc1Cl,3.37%
17,C=C(C)[C@@H]1CC[C@@H](C)C[C@@H]1O,5.71%
18,Nc1ccc(S(=O)(=O)Nc2ccccn2)cc1,1.66% [at 35.3 µM]
19,C=CCOC(=O)c1ccc(C(=O)OCC=C)c(C(=O)OCC=C)c1,-27.8%
20,O=S(=O)(O)c1cc(O)ccc1O,3.69%
21,NS(=O)(=O)c1cc2c(cc1Cl)NC(CC1CCCC1)NS2(=O)=O (stereo unspecified),1.66% [at 35.3 µM]
